According to PubChem BioAssay (NCATS):
Records with an inconclusive call do not appear. Entries that show only a call come without a potency. Unmarked numbers belong to inactive results. Calls of active or inactive are those of the source. Unless noted, the call rests on the fitted dose curve; in most records, active means well fitted curve in the direction sought with a large enough effect in the repeat runs; inconclusive means weak or mixed curves; inactive means no such curve, though single readings can be large; an effect the other way counts as inactive or inconclusive.

Legend:
[1] = Primary qHTS for small molecule stabilizers of the endoplasmic reticulum resident proteome: Secreted ER Calcium Modulated Protein (SERCaMP) assay (AID 1508630; active means well fitted curve in the direction sought with a large enough effect; an effect the other way counts as inactive or inconclusive); conditions: SH-SY5Y GLuc-SERCaMP (Gaussia luciferase released on ER calcium loss) secretion, thapsigargin, luminescence; series mostly up to 38.4 µM
Outline: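 The SH-SY5Y reporter protocol was run at 3 concentrations up to 38.3 uM (primary) or 11 concentrations (follow-up): 16 h compound, 100 nM thapsigargin for 4 h, then extracellular luciferase luminescence.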

[2] = A High-Content qHTS Against Drug Library for the Identification of Small Molecules that Inhibit DYT1 Early Onset Primary Dystonia-Associated Cell Pathology (AID 1645839; calls by dose curve; further: potency means the concentration at half of the fitted maximal effect); conditions: HEK293 Flp-In EGFP-delE TorsinA, punctate imaging, 48 h; series mostly up to 46.1 µM
Outline: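 High-content imaging quantified EGFP-TorsinA mislocalization in HEK293-derived cells inducibly expressing DYT1 mutant torsinA, after 48 h exposure to compound given together with tetracycline induction. Cell count served as a toxicity channel alongside %pathology.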

[3] = molecular target: Cytochrome P450 2D6 (Homo sapiens) (UniProt P10635); assay: Cytochrome P450 family 2 subfamily D member 6 (CYP2D6) small molecule antagonists: luciferase biochemical (cell-free) qHTS assay (AID 1645840); conditions: P450-Glo CYP2D6 enzyme, luciferin luminescence, 1 h; series mostly up to 57.4 µM; further: nearly all actives have a fitted effect of over 55% in size; further: potency means the concentration at half of the fitted maximal effect
Cytochrome P450 2D6 (Homo sapiens), sequence (P10635 whole entry, looked up): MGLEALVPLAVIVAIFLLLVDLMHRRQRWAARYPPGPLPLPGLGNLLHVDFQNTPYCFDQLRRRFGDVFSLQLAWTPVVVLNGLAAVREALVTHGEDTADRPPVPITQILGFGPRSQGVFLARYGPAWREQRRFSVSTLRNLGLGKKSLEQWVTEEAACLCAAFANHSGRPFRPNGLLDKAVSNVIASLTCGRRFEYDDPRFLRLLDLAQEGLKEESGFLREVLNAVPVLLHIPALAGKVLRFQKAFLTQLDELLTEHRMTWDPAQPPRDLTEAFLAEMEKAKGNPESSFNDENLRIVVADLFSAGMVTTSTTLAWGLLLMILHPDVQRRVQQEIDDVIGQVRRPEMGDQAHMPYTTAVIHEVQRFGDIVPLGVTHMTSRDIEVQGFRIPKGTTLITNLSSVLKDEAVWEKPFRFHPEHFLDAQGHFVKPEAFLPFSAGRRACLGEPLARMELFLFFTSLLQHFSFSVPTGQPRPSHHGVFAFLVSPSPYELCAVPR
Outline: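 P450-Glo CYP2D6 system: proluciferin substrate converted by enzyme to luciferin, read by luminescence proportional to activity. Enzyme-substrate mix with compound 10 min at room temperature, then NADPH regeneration 1 h before detection reagent.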

[4] = molecular target: Cytochrome P450 2C9 (Homo sapiens) (UniProt P11712); assay: Cytochrome P450 family 2 subfamily C member 9 (CYP2C9) small molecule antagonists: luciferase biochemical (cell-free) qHTS assay (AID 1645842); conditions: P450-Glo CYP2C9 enzyme assay, luciferin luminescence; series mostly up to 57.4 µM; further: nearly all actives have a fitted effect of over 55% in size; further: potency means the concentration at half of the fitted maximal effect
Cytochrome P450 2C9 (Homo sapiens), sequence (P11712 whole entry, looked up): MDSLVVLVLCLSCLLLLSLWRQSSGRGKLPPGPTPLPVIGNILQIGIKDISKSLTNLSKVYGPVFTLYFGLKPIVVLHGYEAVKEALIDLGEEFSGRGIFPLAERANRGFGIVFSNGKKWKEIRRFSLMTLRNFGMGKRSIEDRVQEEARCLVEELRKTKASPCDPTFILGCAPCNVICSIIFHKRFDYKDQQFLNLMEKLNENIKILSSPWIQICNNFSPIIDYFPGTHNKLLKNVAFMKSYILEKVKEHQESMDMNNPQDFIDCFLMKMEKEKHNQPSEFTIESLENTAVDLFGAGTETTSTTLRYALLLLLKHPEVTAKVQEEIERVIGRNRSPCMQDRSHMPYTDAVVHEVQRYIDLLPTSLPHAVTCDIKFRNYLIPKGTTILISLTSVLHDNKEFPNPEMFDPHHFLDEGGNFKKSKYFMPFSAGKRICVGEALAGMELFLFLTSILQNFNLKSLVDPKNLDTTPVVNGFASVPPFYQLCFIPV
Outline: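 P450-Glo CYP2C9 system: proluciferin substrate with enzyme in mix containing 0.4% BSA, 10 min at room temperature, then NADPH regeneration solution added and incubated 1 h at 37C. Detection reagent stopped reaction; luminescence read after 20 min as RLU.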

Row | Structure (SMILES) | Potency [1] | Potency [2] | Potency [3] | Potency [4] | activity change, negative = inhibition [1] | % pathology change, negative = correction [2] | activity change, negative = inhibition [3] | activity change, negative = inhibition [4]
1 | CCN1CCCC1CN (stereo unspecified) | inactive | inactive | inactive | inactive |  |  |  | 
2 | CC1CN(c2cc3c(cc2F)c(=O)c(C(=O)O)cn3-c2ccc(F)cc2F)CCN1 (stereo unspecified) |  |  |  |  | -17% [at 3.88 µM] | -2.29% [at 4.63 µM] | -0.861% [at 4.83 µM] | 17.6% [at 4.83 µM]
3 | Cc1ccc(C(C)OC(=O)C2(C)CCC(C(=O)O)C2(C)C)cc1 (stereo unspecified) | inactive | inactive | inactive | inactive |  |  |  | 
4 | Cc1ncc([N+](=O)[O-])n1C | inactive | inactive | inactive | inactive |  |  |  | 
5 | Cc1ccc(/C=N/n2c(-c3ccccc3)csc2=S)cc1 | inactive | inactive | inactive | 4.36 µM (active) |  |  |  | 
6 | Cc1ccccc1C(=O)N1CC/C(=N\OS(=O)(=O)O)c2ccc(Cl)cc21 | inactive | inactive | inactive | 8.71 µM (active) |  |  |  | 
7 | OC1(c2ccc(Cl)c(C(F)(F)F)c2)CCN(CCCC(c2ccc(F)cc2)c2ccc(F)cc2)CC1 | inactive | 4.47 µM (active) | 1.23 µM (active) | 15.5 µM (active) |  |  |  | 
8 | CC(C)CCCC(C)NCCC(C)C (stereo unspecified) | inactive | inactive | 0.55 µM (active) | inactive |  |  |  | 
9 | CO[C@@H]1[C@@H](O[C@@H]2O[C@H](C)[C@@H](O[C@H]3C[C@@](C)(O)[C@@H](O)[C@H](C)O3)[C@H](N(C)C)[C@H]2O)[C@@H](CC=O)C[C@@H](C)[C@@H](O[C@@H]2CC[C@H](N(C)C)[C@@H](C)O2)/C=C/C=C/C[C@@H](C)OC(=O)C[C@H]1OC(C)=O | inactive | inactive | inactive | inactive |  |  |  | 
10 | Cc1nc([N+](=O)[O-])cn1-c1ccc([N+](=O)[O-])cc1 | inactive | inactive | inactive | inactive |  |  |  | 
11 | NS(=O)(=O)c1cc(C(=O)NN2C[C@H]3[C@H]4CCC(C4)[C@H]3C2)ccc1Cl | inactive | inactive | inactive | inactive |  |  |  | 
12 | CC(C)(Oc1ccc(Cl)cc1)C(=O)OCCCOC(=O)C(C)(C)Oc1ccc(Cl)cc1 | inactive | inactive | inactive | 7.76 µM (active) |  |  |  | 
13 | CO[C@]1(NC(=O)CSC(F)F)C(=O)N2C(C(=O)O)=C(CSc3nnnn3CCO)CO[C@H]21 | inactive | inactive | inactive | inactive |  |  |  | 
14 | Cc1ccc2ccc(Cl)cc2n1 | inactive | inactive | inactive | inactive |  |  |  | 
15 | O=C(O)CNC(=O)CNC(=O)CNC(=O)CSC(=O)c1ccccc1 | inactive | inactive | inactive | inactive |  |  |  | 
16 | Nc1c2ccccc2nc2ccccc12 | inactive | inactive | 17.4 µM (active) | inactive |  |  |  | 
17 | Cc1ncc(CO)c(CO)c1O | inactive | inactive | inactive | inactive |  |  |  | 
18 | COc1cc(C(=O)OC(COCCC(C)C)CN2CCOCC2)cc(OC)c1OC (stereo unspecified) | inactive | inactive | inactive | 2.19 µM (active) |  |  |  | 
19 | Nc1ccc([N+](=O)[O-])c(C(F)(F)F)c1 | inactive | inactive | inactive | inactive |  |  |  | 
20 | CN(C)CCN(Cc1ccsc1)c1ccccn1 | inactive | inactive | 6.92 µM (active) | inactive |  |  |  | 
21 | CCS(=O)(=O)c1ccc(OC)c(C(=O)OC)c1 | inactive | inactive | inactive | inactive |  |  |  | 
22 | C[N+]1(CC2COC(c3ccccc3)(c3ccccc3)O2)CCCCC1 (stereo unspecified) | inactive | inactive | 1.51 µM (active) | inactive |  |  |  | 
23 | Nc1ccc2c(c1)CN1C(=O)c3ccccc3C1=N2 | inactive | inactive | 1.69 µM (active) | 4.25 µM (active) |  |  |  | 
24 | CCCC(=O)O[C@]1(C(=O)CC)CC[C@H]2[C@@H]3CCC4=CC(=O)CC[C@]4(C)[C@H]3[C@@H](O)C[C@@]21C | inactive | inactive | 12.3 µM (active) | 17.4 µM (active) |  |  |  | 
25 | C[C@H]1C[C@H]2[C@@H]3CCC4=CC(=O)C=C[C@]4(C)[C@H]3C(=O)C[C@]2(C)[C@@]1(O)C(=O)CO | inactive | inactive | inactive | 15.1 µM (active) |  |  |  | 
26 | O=C(OCC1(COC(=O)c2cccnc2)CCCC(COC(=O)c2cccnc2)(COC(=O)c2cccnc2)C1O)c1cccnc1 | inactive | inactive | inactive | 2.45 µM (active) |  |  |  | 
27 | O=[N+]([O-])c1nccn1CO[C@@H](CO)[C@H](O)CO | inactive | inactive | inactive | inactive |  |  |  | 
28 | CC(=O)Oc1ccc(C2(c3ccc(OC(C)=O)cc3)Oc3ccccc3NC2=O)cc1 | inactive | 12.6 µM (active) | inactive | 1.74 µM (active) |  |  |  | 
29 | Cc1c(F)cc2c(=O)c(C(=O)O)cn3c2c1CCC3C (stereo unspecified) | inactive | inactive | inactive | inactive |  |  |  | 
